Where “and” joins values, the source holds several entries; their conditions need not be identical. Equal values may be shown once. Records with an inconclusive call do not appear. A call without a number means that no potency is given here. Calls of active or inactive are those of the source. Unless noted, calls follow the shape of the dose curve; as a rule, active = well fitted curve in the direction sought with a large enough effect; inconclusive = small, poorly fitted or top-dose-only effect, or another doubt; inactive = no such curve, though single readings can be large; an effect the other way counts as inactive or inconclusive.
Assays:
[1] = Primary qHTS for small molecule stabilizers of the endoplasmic reticulum resident proteome: Secreted ER Calcium Modulated Protein (SERCaMP) assay (AID 1508630)
Outline: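 GLuc-SERCaMP-expressing SH-SY5Y cells, pretreated 16 h with compound, are challenged with thapsigargin to empty ER calcium stores; after 4 h, coelenterazine is added directly to the medium and luminescence is imaged.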

Papain (Carica papaya) = Papain (Carica papaya) (UniProt P00784); test: Primary qHTS assay for inhibitors of the protease papain (AID 1645873);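 also: papain turnover of Z-FR-AMC read as the AMC fluorescence gain over 10 min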; also: potency is read from the fitted curve at half-maximal effect
[2] = biological target: Rap guanine nucleotide exchange factor 3 (Homo sapiens) (UniProt O95398); test: Confirmatory qHTS for antagonist of cAMP-regulated guanine nucleotide exchange factor 3 (EPAC1) (AID 1645880); also: nearly all actives have a fitted effect of over 55% in size; also: potency is read from the fitted curve at half-maximal effect
Outline: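 Nucleotide exchange uses 100 nM EPAC1, 250 nM RAP1B-BODIPY-GDP and 50 uM GDP, with compounds in a concentration-titration series. After 5 min at room temperature, fluorescence (480 nm ex/540 nm em) is read every 5 min for 30 min. Data are normalized to control ATA and DMSO.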

[3] = biological target: Rap guanine nucleotide exchange factor 3 (Homo sapiens) (UniProt O95398); test: Confirmatory qHTS for agonist of cAMP-regulated guanine nucleotide exchange factor 3 (EPAC1) (AID 1645881); also: nearly all actives have a fitted effect of over 75% in size; also: potency is read from the fitted curve at half-maximal effect
[4] = biological target: Rap guanine nucleotide exchange factor 4 (Homo sapiens) (UniProt Q8WZA2); test: Confirmatory qHTS for agonist of cAMP-regulated guanine nucleotide exchange factor 4 (EPAC2) (AID 1645884);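 also: nucleotide exchange releases bodipy-GDP from Rap1 and this lowers its fluorescence; nearly all actives have a fitted effect of over 65% in size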; also: potency is read from the fitted curve at half-maximal effect
[5] = biological target: Rap guanine nucleotide exchange factor 4 (Homo sapiens) (UniProt Q8WZA2); test: Confirmatory qHTS for antagonist of cAMP-regulated guanine nucleotide exchange factor 4 (EPAC2) (AID 1645885); also: potency is read from the fitted curve at half-maximal effect; nearly all actives have a fitted effect of over 25% in size
[6] = biological target: Catechol O-methyltransferase (Homo sapiens) (UniProt P21964); test: Confirmatory Screen for Target Class Profiling of Small Molecule Inhibitors of Methyltransferases (AID 1745852; calls by dose curve); settings: MTase-Glo luminescence, SAH detection, recombinant enzyme; measured here: COMT max response; stronger effect = lower value
[7] = biological target: Guanidinoacetate N-methyltransferase (Homo sapiens) (UniProt Q14353); test: as above; settings: MTase-Glo luminescence, SAH detection, recombinant enzyme; activity change, negative = inhibition: at 57.3 µM (top of the series)
[8] = biological target: Nicotinamide N-methyltransferase (Homo sapiens) (UniProt P40261); test: as above; settings: MTase-Glo luminescence, SAH detection, recombinant enzyme; measured here: NNMT max response; stronger effect = lower value
[9] = biological target: Phenylethanolamine N-methyltransferase (Homo sapiens) (UniProt P11086); test: as above; settings: MTase-Glo luminescence, SAH detection, recombinant enzyme; measured here: PNMT max response; stronger effect = lower value
[10] = Primary qHTS for inhibitors of nuclear receptor binding SET domain protein 2 (NSD2) in an isogenic RCH-ACV NSD2 p.E1099K mutant (9B) (AID 1645876); also: nearly all actives have a fitted effect of over 70% in size
[11] = Primary qHTS for inhibitors of nuclear receptor binding SET domain protein 2 (NSD2) in an RCH-ACV wild type WT cells (2C) (AID 1645877); also: nearly all actives have a fitted effect of over 70% in size
[12] = biological target: Rap guanine nucleotide exchange factor 3 (Homo sapiens) (UniProt O95398); test: Counterscreen qHTS for antagonist of cAMP-regulated guanine nucleotide exchange factor 3 (EPAC1) (AID 1645888);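 also: fluorescence loss as bound BODIPY-GDP is released from Rap1B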
Outline: (§1)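 Measured: fluorescence of BODIPY-GDP bound to Rap1B, which falls as exchange proceeds. Conditions include 50 uM competing GDP, 5 and 30 min reads, and a later cAMP challenge for antagonist detection.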

[13] = biological target: Rap guanine nucleotide exchange factor 3 (Homo sapiens) (UniProt O95398); test: Counterscreen qHTS for agonist of cAMP-regulated guanine nucleotide exchange factor 3 (EPAC1) (AID 1645889); also: nearly all actives have a fitted effect of over 40% in size
Outline: as §1

Sequence of Phenylethanolamine N-methyltransferase (Homo sapiens) (P11086 whole entry, looked up, the tested form may be a part): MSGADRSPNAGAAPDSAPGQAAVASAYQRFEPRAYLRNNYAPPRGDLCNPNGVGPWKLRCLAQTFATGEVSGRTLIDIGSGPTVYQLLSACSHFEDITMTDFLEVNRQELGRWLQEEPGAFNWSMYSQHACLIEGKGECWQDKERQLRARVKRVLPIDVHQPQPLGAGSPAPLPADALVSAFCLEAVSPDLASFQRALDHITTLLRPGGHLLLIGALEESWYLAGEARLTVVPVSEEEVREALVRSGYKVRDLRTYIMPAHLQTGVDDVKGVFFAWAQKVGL
Sequence of Nicotinamide N-methyltransferase (Homo sapiens) (P40261 whole entry, looked up): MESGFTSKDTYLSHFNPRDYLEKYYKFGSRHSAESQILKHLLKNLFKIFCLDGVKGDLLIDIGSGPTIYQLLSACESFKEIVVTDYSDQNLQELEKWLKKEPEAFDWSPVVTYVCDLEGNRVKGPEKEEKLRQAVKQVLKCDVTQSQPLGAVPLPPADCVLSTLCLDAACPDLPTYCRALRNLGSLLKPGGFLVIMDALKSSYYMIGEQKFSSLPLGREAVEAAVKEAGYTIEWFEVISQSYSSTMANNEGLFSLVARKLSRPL
Sequence of Rap guanine nucleotide exchange factor 4 (Homo sapiens) (Q8WZA2 whole entry, looked up): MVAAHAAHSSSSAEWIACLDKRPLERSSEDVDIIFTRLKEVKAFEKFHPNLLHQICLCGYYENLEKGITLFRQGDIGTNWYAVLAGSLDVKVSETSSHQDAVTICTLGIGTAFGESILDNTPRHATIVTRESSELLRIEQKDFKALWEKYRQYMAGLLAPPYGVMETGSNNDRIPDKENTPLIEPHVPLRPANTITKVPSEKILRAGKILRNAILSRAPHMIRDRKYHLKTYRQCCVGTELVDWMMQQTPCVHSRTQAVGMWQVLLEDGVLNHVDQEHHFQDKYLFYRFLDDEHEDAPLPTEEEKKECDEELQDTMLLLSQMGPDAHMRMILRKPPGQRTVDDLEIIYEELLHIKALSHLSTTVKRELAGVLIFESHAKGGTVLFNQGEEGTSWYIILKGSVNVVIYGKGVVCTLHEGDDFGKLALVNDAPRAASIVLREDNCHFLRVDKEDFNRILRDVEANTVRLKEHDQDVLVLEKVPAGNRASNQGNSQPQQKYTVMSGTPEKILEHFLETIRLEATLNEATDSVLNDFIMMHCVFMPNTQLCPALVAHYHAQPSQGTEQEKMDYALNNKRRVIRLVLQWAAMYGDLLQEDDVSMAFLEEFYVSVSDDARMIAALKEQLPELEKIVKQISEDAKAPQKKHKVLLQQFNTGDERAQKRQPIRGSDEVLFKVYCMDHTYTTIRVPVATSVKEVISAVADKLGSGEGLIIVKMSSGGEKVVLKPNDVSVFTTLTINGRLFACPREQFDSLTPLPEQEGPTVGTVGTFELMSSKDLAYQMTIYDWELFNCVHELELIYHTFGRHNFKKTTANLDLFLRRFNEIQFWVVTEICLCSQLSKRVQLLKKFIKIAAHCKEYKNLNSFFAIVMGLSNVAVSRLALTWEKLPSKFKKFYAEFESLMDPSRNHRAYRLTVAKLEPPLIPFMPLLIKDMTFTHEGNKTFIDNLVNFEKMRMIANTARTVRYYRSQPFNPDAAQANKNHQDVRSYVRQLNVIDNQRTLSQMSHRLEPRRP
Sequence of Catechol O-methyltransferase (Homo sapiens) (P21964 whole entry, looked up): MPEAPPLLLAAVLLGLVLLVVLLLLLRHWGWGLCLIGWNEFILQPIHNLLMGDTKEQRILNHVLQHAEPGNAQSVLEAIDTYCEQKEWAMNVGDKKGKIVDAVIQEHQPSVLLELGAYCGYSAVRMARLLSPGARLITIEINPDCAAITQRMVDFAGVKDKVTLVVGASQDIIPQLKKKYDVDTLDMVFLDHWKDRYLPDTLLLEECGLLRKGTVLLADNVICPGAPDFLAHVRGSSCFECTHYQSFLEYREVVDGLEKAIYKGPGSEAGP
Sequence of Rap guanine nucleotide exchange factor 3 (Homo sapiens) (O95398 whole entry, looked up): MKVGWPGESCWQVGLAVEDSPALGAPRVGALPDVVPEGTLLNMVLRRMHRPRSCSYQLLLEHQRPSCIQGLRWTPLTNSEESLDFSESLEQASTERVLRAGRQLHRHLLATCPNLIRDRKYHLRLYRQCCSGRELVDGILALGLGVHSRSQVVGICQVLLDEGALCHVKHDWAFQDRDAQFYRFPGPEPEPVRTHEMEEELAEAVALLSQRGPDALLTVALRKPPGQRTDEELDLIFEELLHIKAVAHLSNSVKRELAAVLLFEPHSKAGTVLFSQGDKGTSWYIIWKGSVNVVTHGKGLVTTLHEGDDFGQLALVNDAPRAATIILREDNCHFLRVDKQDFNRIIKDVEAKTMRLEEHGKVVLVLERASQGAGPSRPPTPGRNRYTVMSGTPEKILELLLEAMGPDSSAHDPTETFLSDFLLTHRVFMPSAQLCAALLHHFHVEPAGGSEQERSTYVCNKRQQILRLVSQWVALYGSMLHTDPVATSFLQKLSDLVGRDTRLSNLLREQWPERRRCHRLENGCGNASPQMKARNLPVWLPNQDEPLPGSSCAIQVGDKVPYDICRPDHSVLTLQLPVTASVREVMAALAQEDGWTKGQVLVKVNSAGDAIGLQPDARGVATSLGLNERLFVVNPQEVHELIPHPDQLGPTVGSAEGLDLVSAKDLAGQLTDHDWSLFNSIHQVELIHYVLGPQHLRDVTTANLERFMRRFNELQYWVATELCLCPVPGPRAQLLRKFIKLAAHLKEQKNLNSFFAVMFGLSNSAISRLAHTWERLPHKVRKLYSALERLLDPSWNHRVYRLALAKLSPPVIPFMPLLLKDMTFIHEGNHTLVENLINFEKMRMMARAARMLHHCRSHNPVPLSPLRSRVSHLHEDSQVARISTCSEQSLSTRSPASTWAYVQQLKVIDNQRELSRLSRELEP
Sequence of Papain (Carica papaya) (P00784 whole entry, looked up): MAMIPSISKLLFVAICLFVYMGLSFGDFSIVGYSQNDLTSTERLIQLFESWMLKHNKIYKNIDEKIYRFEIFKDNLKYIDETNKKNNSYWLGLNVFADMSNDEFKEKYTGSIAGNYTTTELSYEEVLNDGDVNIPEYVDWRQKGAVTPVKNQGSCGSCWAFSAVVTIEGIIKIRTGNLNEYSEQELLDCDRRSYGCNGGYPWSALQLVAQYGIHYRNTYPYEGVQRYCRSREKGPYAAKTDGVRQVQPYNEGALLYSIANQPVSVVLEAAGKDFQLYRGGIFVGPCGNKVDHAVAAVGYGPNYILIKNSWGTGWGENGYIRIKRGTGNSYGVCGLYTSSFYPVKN

Structure (SMILES): CC(C)Cn1c(=O)n(C)c(=O)c2[nH]cnc21
- Potency [1]: inactive
- Potency (Papain (Carica papaya)): inactive

Structure (SMILES): O=[N+]([O-])c1cccc2c(Br)[nH]nc12
- Potency [1]: inactive
- Potency (Papain (Carica papaya)): inactive

Structure (SMILES): CCCCCCC(=O)OC1CC(C)(C)NC(C)(C)C1
- Potency [1]: inactive
- Potency (Papain (Carica papaya)): inactive

Structure (SMILES): C[C@@]1(C2CCCC2)Cc2cc(OCC(=O)O)c(Cl)c(Cl)c2C1=O
- Potency [1]: inactive
- Potency (Papain (Carica papaya)): inactive
- Potency [2]: inactive
- Potency [3]: inactive
- Potency [4]: inactive
- Potency [5]: 17.5 µM (active)
- activity [6]: 5.42%
- activity change, negative = inhibition [7]: 7.12%
- activity [8]: -45.2%
- activity [9]: 5.32%

Structure (SMILES): O=C(O)c1ccccc1Nc1cccc(OCc2ccc3ccccc3n2)c1
- Potency [1]: inactive
- Potency (Papain (Carica papaya)): inactive

Structure (SMILES): C#CC(N)CCC(=O)O (stereo unspecified)
- Potency (Papain (Carica papaya)): inactive

Structure (SMILES): Nc1ncnc2c1nc(Br)n2C1OC2COP(=O)(O)O[C@@H]2C1O (stereo partly specified)
- Potency [1]: inactive
- Potency (Papain (Carica papaya)): inactive
- Potency [2]: 3.14 µM (active)
- Potency [3]: 4.46 µM (active) and 3.97 µM (active)
- Potency [4]: 3.54 µM (active) and 3.16 µM (active)
- Potency [5]: 5.55 µM (active) and 3.93 µM (active)

Structure (SMILES): CC[n+]1c(/C=C/C=C2/N(C)c3ccccc3C2(C)C)sc2ccccc21
- Potency (Papain (Carica papaya)): inactive

Structure (SMILES): COc1cc(/C=C(\C#N)C(=O)Nc2nnc(C(F)(F)F)s2)ccc1OCc1ccc(C(F)(F)F)cc1C(F)(F)F
- Potency [1]: inactive
- Potency [10]: inactive
- Potency [11]: inactive

Structure (SMILES): CN(C)C(=O)/N=N/C(=O)N(C)C
- Potency [1]: inactive
- Potency (Papain (Carica papaya)): inactive
- activity [6]: -3.94%
- activity change, negative = inhibition [7]: 0.919%
- activity [8]: -6.49%
- activity [9]: -4.1%

Structure (SMILES): CCCC[C@@]1(C2CCCC2)Cc2cc(OCC(=O)O)c(Cl)c(Cl)c2C1=O
- Potency [1]: inactive
- Potency (Papain (Carica papaya)): 25.1 µM (active)
- Potency [3]: inactive
- Potency [4]: inactive
- Potency [5]: 6.01 µM (active) and 3.5 µM (active)
- outcome [12]: inactive
- outcome [13]: inactive
- activity [6]: 8.39%
- activity change, negative = inhibition [7]: 7.65%
- activity [8]: -66.3%
- activity [9]: 7.03%
